Reference: PubChem BioAssay AID1159580 (chemical genetic matrix, 2015)
Hit rate of the full screen: of about 5,500 compounds, about 2,000 (36%) were called active. Roughly 18% stayed inconclusive and do not appear here. Cut-off read from the data, not from the text of the source: active = normalized growth mostly below about 0.91 (no sharp cut-off); inconclusive = no clear call, values can overlap the other calls; inactive = mostly above about 0.92. The list shows a part of the results.

Assay: chemical genetic growth profiling, strain panel (AID 1159580);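 note: tested at 20 µM; growth read once vehicle control cultures reached saturation at 30 °C; 1 = growth at the plate median or of vehicle wells; lower values mean less growth of the strain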
Settings: growth OD

Measured: normalized growth

CCS(=O)(=O)CCn1c([N+](=O)[O-])cnc1C
inactive: S. cerevisiae deletion strains, locus YJR075W, strain HOC1, hits give low values 0.981 | S. cerevisiae deletion strains, locus YKL009W, strain mrt4, hits give low values 1.04 | S. cerevisiae deletion strains, locus YKL068W, hits give low values 1.02 | S. cerevisiae deletion strains, locus YKL085W, strain MDH1 (second series), hits give low values 1.04 | S. cerevisiae deletion strains, locus YKL085W, strain MDH1, hits give low values 1.04 | S. cerevisiae deletion strains, locus YKL160W, strain elf1, hits give low values 1.03 | S. cerevisiae deletion strains, locus YKL190W, strain CNB1, hits give low values 1.01 | S. cerevisiae deletion strains, locus YKR001C, strain vps1, hits give low values 1.03 | S. cerevisiae deletion strains, locus YKR026C, strain gcn3, hits give low values 0.984 | S. cerevisiae deletion strains, locus YKR091W, strain srl3, hits give low values 0.999 | S. cerevisiae deletion strains, locus YLL001W, strain dnm1, hits give low values 0.993 | S. cerevisiae deletion strains, locus YLL026W, hits give low values 1.01 | S. cerevisiae deletion strains, locus YLL041C, strain sdh2, hits give low values 0.993 | S. cerevisiae deletion strains, locus YLR027C, strain aat2, hits give low values 0.997 | S. cerevisiae deletion strains, locus YLR039C, strain RIC1, hits give low values 1.07 | S. cerevisiae deletion strains, locus YLR058C, strain SHM2, hits give low values 1.01 | S. cerevisiae deletion strains, locus YLR102C, strain apc9, hits give low values 1.01 | S. cerevisiae deletion strains, locus YLR113W, strain HOG1, hits give low values 0.938 | S. cerevisiae deletion strains, locus YLR221C, strain rsa3, hits give low values 0.989 | S. cerevisiae deletion strains, locus YLR258W, strain gsy2, hits give low values 1.01 | S. cerevisiae deletion strains, locus YLR262C, strain YPT6 (second series), hits give low values 0.967 | S. cerevisiae deletion strains, locus YLR262C, strain YPT6, hits give low values 1.1 | S. cerevisiae deletion strains, locus YLR268W, strain sec22, hits give low values 1.01 | S. cerevisiae deletion strains, locus YLR320W, strain mms22, hits give low values 0.972 | S. cerevisiae deletion strains, locus YLR330W, strain CHS5, hits give low values 1.01 | S. cerevisiae deletion strains, locus YLR342W, strain FKS1 (second series), hits give low values 1.06 | S. cerevisiae deletion strains, locus YLR342W, strain FKS1, hits give low values 1.02 | S. cerevisiae deletion strains, locus YLR357W, strain rsc2, hits give low values 0.999 | S. cerevisiae deletion strains, locus YLR370C, strain arc18, hits give low values 1 | S. cerevisiae deletion strains, locus YLR371W, strain rom2, hits give low values 1.01 | S. cerevisiae deletion strains, locus YLR384C, strain iki3, hits give low values 1.01 | S. cerevisiae deletion strains, locus YLR418C, strain cdc73, hits give low values 1.03 | S. cerevisiae deletion strains, locus YML016C, strain PPZ1, hits give low values 1.01 | S. cerevisiae deletion strains, locus YML032C, strain rad52, hits give low values 1.03 | S. cerevisiae deletion strains, locus YML120C, strain ndi1, hits give low values 1 | S. cerevisiae deletion strains, locus YML124C, strain tub3, hits give low values 1 | S. cerevisiae deletion strains, locus YMR058W, strain fet3, hits give low values 1 | S. cerevisiae deletion strains, locus YMR078C, strain ctf18, hits give low values 1.01 | S. cerevisiae deletion strains, locus YMR125W, strain sto1, hits give low values 0.976 | S. cerevisiae deletion strains, locus YMR129W, hits give low values 0.98 | S. cerevisiae deletion strains, locus YMR205C, strain PFK2, hits give low values 0.988 | S. cerevisiae deletion strains, locus YMR223W, strain ubp8, hits give low values 1.04 | S. cerevisiae deletion strains, locus YMR231W, strain pep5, hits give low values 0.991 | S. cerevisiae deletion strains, locus YMR263W, strain SAP30, hits give low values 1.02 | S. cerevisiae deletion strains, locus YMR307W, strain GAS1, hits give low values 1.21 | S. cerevisiae deletion strains, locus YNL067W, strain RPL9B, hits give low values 1.02 | S. cerevisiae deletion strains, locus YNL071W, strain lat1, hits give low values 0.982 | S. cerevisiae deletion strains, locus YNL128W, strain TEP1, hits give low values 1.02 | S. cerevisiae deletion strains, locus YNL153C, strain GIM3, hits give low values 1.01 | S. cerevisiae deletion strains, locus YNL183C, strain NPR1, hits give low values 0.915 | S. cerevisiae deletion strains, locus YNL209W, strain ssb2, hits give low values 0.987 | S. cerevisiae deletion strains, locus YNL233W, strain BNI4, hits give low values 1.02 | S. cerevisiae deletion strains, locus YNL248C, strain rpa49, hits give low values 1.01 | S. cerevisiae deletion strains, locus YNL250W, strain rad50, hits give low values 1.02 | S. cerevisiae deletion strains, locus YNL271C, strain bni1, hits give low values 1.02 | S. cerevisiae deletion strains, locus YNL298W, strain CLA4, hits give low values 1.03 | S. cerevisiae deletion strains, locus YNL307C, strain MCK1, hits give low values 1.05 | S. cerevisiae deletion strains, locus YNL322C, strain KRE1 (second series), hits give low values 1.01 | S. cerevisiae deletion strains, locus YNL322C, strain KRE1, hits give low values 1.01 | S. cerevisiae deletion strains, locus YNR049C, strain mso1, hits give low values 0.997 | S. cerevisiae deletion strains, locus YNR052C, strain pop2, hits give low values 1.01 | S. cerevisiae deletion strains, locus YOL006C, strain TOP1, hits give low values 1.04 | S. cerevisiae deletion strains, locus YOL012C, strain htz1 0.976 | S. cerevisiae deletion strains, locus YOL147C, strain pex11, hits give low values 1 | S. cerevisiae deletion strains, locus YOR001W, strain rrp6, hits give low values 0.971 | S. cerevisiae deletion strains, locus YOR061W, strain CKA2, hits give low values 1.01 | S. cerevisiae deletion strains, locus YOR069W, strain VPS5, hits give low values 1 | S. cerevisiae deletion strains, locus YOR070C, strain gyp1, hits give low values 1.01 | S. cerevisiae deletion strains, locus YOR080W, strain dia2, hits give low values 1.01 | S. cerevisiae deletion strains, locus YOR083W, strain WHI5, hits give low values 1 | S. cerevisiae deletion strains, locus YOR106W, strain vam3, hits give low values 1.02 | S. cerevisiae deletion strains, locus YOR136W, strain idh2, hits give low values 1.02 | S. cerevisiae deletion strains, locus YOR144C, strain elg1, hits give low values 1.01 | S. cerevisiae deletion strains, locus YOR184W, strain ser1, hits give low values 1.07 | S. cerevisiae deletion strains, locus YOR231W, strain MKK1, hits give low values 0.962 | S. cerevisiae deletion strains, locus YOR265W, strain rbl2, hits give low values 0.994 | S. cerevisiae deletion strains, locus YOR270C, strain vph1, hits give low values 0.977 | S. cerevisiae deletion strains, locus YOR290C, strain snf2, hits give low values 1.02 | S. cerevisiae deletion strains, locus YOR316C, strain cot1, hits give low values 1.02 | S. cerevisiae deletion strains, locus YPL051W, strain arl3, hits give low values 1.03 | S. cerevisiae deletion strains, locus YPL055C, strain LGE1, hits give low values 1.06 | S. cerevisiae deletion strains, locus YPL078C, strain atp4, hits give low values 1.01 | S. cerevisiae deletion strains, locus YPL106C, strain sse1, hits give low values 0.994 | S. cerevisiae deletion strains, locus YPL240C, strain hsp82, hits give low values 0.991 | S. cerevisiae deletion strains, locus YPL241C, strain CIN2, hits give low values 1.01 | S. cerevisiae deletion strains, locus YPL256C, strain CLN2, hits give low values 0.973 | S. cerevisiae deletion strains, locus YPR119W, strain clb2, hits give low values 1 | S. cerevisiae deletion strains, locus YPR141C, strain kar3, hits give low values 1.02 | S. cerevisiae deletion strains, locus YPR163C, strain tif3, hits give low values 1.01 | S. cerevisiae deletion strains, locus YPR167C, strain met16, hits give low values 1.02 | S. cerevisiae deletion strains, strain wtn01, hits give low values 1 | S. cerevisiae strains, strain wild type, hits give low values 1.05
